Values joined by “and” are separate entries in the source; they are usually repeats but may differ in a detail not shown here. Equal values may be shown once. Records with an inconclusive call do not appear. Where a call stands in place of a potency, no number is given. More than one record can exist for a structure, and the calls need not agree. Active and inactive are the calls of the source. Unless noted, calls come from the whole dose curve; as a rule, active = well fitted curve in the direction sought with a large enough effect in the repeat runs; inconclusive = weak or mixed curves; inactive = no such curve, though single readings can be large; an effect the other way counts as inactive or inconclusive.

Chain of Androgen receptor (Homo sapiens) (P10275 whole entry, looked up): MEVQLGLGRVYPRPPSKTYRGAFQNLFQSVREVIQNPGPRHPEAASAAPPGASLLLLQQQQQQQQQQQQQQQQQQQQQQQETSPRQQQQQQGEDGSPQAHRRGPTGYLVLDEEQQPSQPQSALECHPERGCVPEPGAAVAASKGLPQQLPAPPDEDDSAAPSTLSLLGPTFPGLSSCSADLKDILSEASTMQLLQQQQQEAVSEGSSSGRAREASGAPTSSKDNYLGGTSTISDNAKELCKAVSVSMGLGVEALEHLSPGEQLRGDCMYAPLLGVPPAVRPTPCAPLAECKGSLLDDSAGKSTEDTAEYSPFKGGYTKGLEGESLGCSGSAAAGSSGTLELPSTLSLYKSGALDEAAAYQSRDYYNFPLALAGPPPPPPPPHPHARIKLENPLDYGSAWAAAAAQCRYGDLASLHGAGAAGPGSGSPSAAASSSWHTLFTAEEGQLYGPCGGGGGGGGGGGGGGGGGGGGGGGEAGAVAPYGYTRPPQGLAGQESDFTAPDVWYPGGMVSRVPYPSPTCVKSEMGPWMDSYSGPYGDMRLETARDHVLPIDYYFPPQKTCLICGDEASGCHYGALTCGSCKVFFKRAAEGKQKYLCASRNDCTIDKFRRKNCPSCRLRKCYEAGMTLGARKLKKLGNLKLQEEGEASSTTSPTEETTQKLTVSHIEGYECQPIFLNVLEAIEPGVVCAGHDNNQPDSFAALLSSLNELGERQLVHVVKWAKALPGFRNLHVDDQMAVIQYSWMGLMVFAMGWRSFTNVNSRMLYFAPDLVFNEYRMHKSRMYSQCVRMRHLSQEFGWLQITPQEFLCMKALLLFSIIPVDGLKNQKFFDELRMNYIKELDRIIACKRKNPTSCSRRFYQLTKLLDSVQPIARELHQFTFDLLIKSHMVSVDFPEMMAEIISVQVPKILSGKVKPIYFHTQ

Tested on in the first experiment: not listed separately
As to the kind of experiment: qHTS assay to identify small molecule antagonists of the androgen receptor (AR) signaling pathway using the MDA cell line in the presence of 0.5 nM R1881 - cell viability counter screen (AID 1259242). Note: nearly all actives have a fitted effect of over 45% in size. Note: potency is the fitted concentration of half-maximal effect. The settings on record: MDA-kb2 viability, CellTiter-Fluor protease fluorescence, 16 h; series mostly up to 92.4 µM. A digest of the protocol: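 Concentration-response screen of compounds for toxicity in MDA-kb2 reporter cells: 16 hr at 37C with 0.5 nM R1881, endpoint live-cell protease fluorescence measured in the reporter wells.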
With `SCCCCCCCCS`, the Potency entry was “inactive”.
Regarding `CCCCCCCCCC(=O)N(C)C`, the Potency result was “inactive”.
In the case of `Oc1ccc(-c2ccc(O)cc2)cc1`, the Potency result is “inactive”.
With `Cc1cc(Nc2ccc(O)cc2)ccc1N`, the Potency is 48.3 µM (active).

A further experiment has as its target Androgen receptor (Homo sapiens) (UniProt P10275). Nature of the experiment: qHTS assay to identify small molecule antagonists of the androgen receptor (AR) signaling pathway using the MDA cell line in the presence of 0.5 nM R1881 (AID 1259243). Note: nearly all actives have a fitted effect of over 50% in size. Note: potency is the fitted concentration of half-maximal effect. The settings on record: MDA-kb2 MMTV-luciferase, R1881 0.5 nM, 16 h; series mostly up to 92.4 µM. The method, boiled down: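 With R1881 held at 0.5 nM (final), compound effects on MMTV-luciferase expression in MDA-kb2 cells were scored by luminescence after a 16 hr, 37C incubation.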
With `O=C1NCCN1CCN1CCC(c2cn(-c3ccc(F)cc3)c3ccc(Cl)cc23)CC1`, the Potency is 11.9 µM (active).
Still for that read-out and setting: the figure for `C[n+]1c2cc(N)ccc2cc2ccc(N)cc21` (tested in a mixture with another compound) is 13.3 µM (active).
Same read-out and setting: for `N#CSCSc1nc2ccccc2s1` the value was “inactive”; for `Nc1ccc2cc3ccc(N)cc3nc2c1`, “inactive and 10.6 µM (active)”.
Still for that read-out and setting: for `CCC(C)c1cc([N+](=O)[O-])cc([N+](=O)[O-])c1OC(=O)OC(C)C` (centres undefined) the value was 38.6 µM (active); for `CC(C)(c1cc(Br)c(OCCO)c(Br)c1)c1cc(Br)c(OCCO)c(Br)c1`, 23.8 µM (active); for `CCC(C)(C)c1cc(O)c(C(C)(C)CC)cc1O`, 17.2 µM (active).
As to `CN1CCN(C2Cc3ccccc3Sc3ccc(Cl)cc32)CC1` (centres undefined), the Potency is 29.8 µM (active).
Still for that read-out and setting: the entry for `Cc1ccc(-n2[nH]c(C)c(N=Nc3cccc(-c4cccc(C(=O)O)c4)c3O)c2=O)cc1C` is “inactive”; for `COC(=O)C1=C(C)NC(C)=C(C(=O)OCCCN2CCC(c3ccccc3)(c3ccccc3)CC2)C1c1cccc([N+](=O)[O-])c1` (centres undefined) it is 21.1 µM (active); for `COc1cc(C=C2CCC/C(=C\c3ccc(O)c(OC)c3)C2=O)ccc1O` it is 9.44 µM (active).

In another experiment the target is Estrogen receptor (Homo sapiens) (UniProt P03372). As to the kind of experiment: qHTS assay to identify small molecule antagonists of the estrogen receptor alpha (ER-alpha) signaling pathway using the BG1 cell line in the presence of 0.1 nM 17-beta-estradiol (AID 1259244). Note: nearly all actives have a fitted effect of over 50% in size. Note: potency is the fitted concentration of half-maximal effect. Particulars: VM7Luc4E2 (BG1) ERE-luciferase, antagonist mode, 0.1 nM E2, 22 h; series mostly up to 92.4 µM. A digest of the protocol: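 Compounds were tested against 0.1 nM (final) 17beta-estradiol in VM7Luc4E2 cells, which express full-length ER-alpha and an ERE-luciferase reporter; luminescence was recorded following 22 h exposure.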
Chain of Estrogen receptor (Homo sapiens) (P03372 whole entry, looked up): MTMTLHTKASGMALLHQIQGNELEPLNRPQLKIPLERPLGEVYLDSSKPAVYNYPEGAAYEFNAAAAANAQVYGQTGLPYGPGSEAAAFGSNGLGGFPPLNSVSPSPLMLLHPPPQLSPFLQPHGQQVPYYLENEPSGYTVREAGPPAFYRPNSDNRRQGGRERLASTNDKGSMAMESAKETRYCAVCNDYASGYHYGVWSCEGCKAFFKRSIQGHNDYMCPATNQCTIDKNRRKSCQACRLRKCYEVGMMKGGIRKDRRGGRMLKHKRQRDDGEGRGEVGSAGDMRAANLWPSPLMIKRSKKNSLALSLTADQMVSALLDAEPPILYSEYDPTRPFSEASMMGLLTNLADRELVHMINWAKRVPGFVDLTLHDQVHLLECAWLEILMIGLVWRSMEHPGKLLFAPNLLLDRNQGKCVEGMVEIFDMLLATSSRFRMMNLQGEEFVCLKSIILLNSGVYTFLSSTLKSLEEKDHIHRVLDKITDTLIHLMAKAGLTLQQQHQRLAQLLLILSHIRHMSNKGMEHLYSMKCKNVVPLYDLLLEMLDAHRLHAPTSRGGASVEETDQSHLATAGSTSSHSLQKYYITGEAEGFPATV
Consider `CO[C@H]1C=CO[C@@]2(C)Oc3c(C)c(O)c4c(O)c(cc(O)c4c3C2=O)NC(=O)/C(C)=C\C=C/[C@H](C)[C@H](O)[C@@H](C)[C@@H](O)[C@@H](C)[C@H](OC(C)=O)[C@@H]1C`, for which the Potency is 54.9 µM (active).
On the same count and under the same terms, the entry for `CCO[Si](CCCSSSSCCC[Si](OCC)(OCC)OCC)(OCC)OCC` is “inactive”; for `CCCCN(CCCC)CCC(O)c1cc2c(Cl)cc(Cl)cc2c2cc(C(F)(F)F)ccc12` (centres undefined) it is “inactive”; for `O=C1NCCN1CCN1CCC(c2cn(-c3ccc(F)cc3)c3ccc(Cl)cc23)CC1` it is 8.41 µM (active).
On the same count and under the same terms, for `CN(C)c1ccc(N=Nc2ccccc2C(=O)O)cc1` the value was “inactive”.
Still for that read-out and setting: for `CCN(CC)CCOc1ccc(C(O)(Cc2ccc(Cl)cc2)c2ccc(C)cc2)cc1` (centres undefined) the value was “inactive”; for `O=C(Nc1ccc(Cl)c(Cl)c1)c1cc(Cl)cc(Cl)c1O`, 3.44 µM (active).
Turning to `O[C@@H](c1cc(C(F)(F)F)nc2c(C(F)(F)F)cccc12)[C@H]1CCCCN1`, the Potency result is “inactive”.
Still for that read-out and setting: for `CCC(C)(C)c1cc(O)c(C(C)(C)CC)cc1O` the value was 68.6 µM (active); for `CN1CCN(C2Cc3ccccc3Sc3ccc(Cl)cc32)CC1` (centres undefined), “inactive”.
On the same count and under the same terms, the entry for `CCCCOc1ccc(C(=O)CCN2CCCCC2)cc1` is “inactive”.
Same read-out and setting: for `CCN(CC)CCNc1ccc(CO)c2sc3ccccc3c(=O)c12` the value was “inactive”; for `CN(C)CCCN1c2ccccc2Sc2ccc(C(F)(F)F)cc21`, “inactive”.
As to `CCCCCCCCCCOCC(O)CN` (centres undefined), the Potency entry is “inactive”.
On the same count and under the same terms, for `C[C@@]12C(=O)OC(=O)[C@]1(C)C1CCC2O1` the value was 6.68 µM (active); for `Cc1cc2c(C(C)C)c(O)c(O)c(C=O)c2c(O)c1-c1c(C)cc2c(C(C)C)c(O)c(O)c(C=O)c2c1O`, “inactive”.

Tested on in a further experiment: not listed separately
Nature of the experiment: qHTS assay to identify small molecule phospholipidosis (PLD) inducers (AID 1259344; active = well fitted curve in the direction sought with a large enough effect; an effect the other way counts as inactive or inconclusive). Particulars: HepG2 phospholipidosis, LipidTOX Red imaging, 24 h; series mostly up to 38.3 µM. The method, boiled down:
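Cells (HepG2, 900 per well) attach for 4 h, receive LipidTOX Red and compound together, incubate 24 h at 37 C, are fixed 30 min with paraformaldehyde/Hoechst, then imaged at one site per well.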
With `CO[C@H]1C=CO[C@@]2(C)Oc3c(C)c(O)c4c(O)c(cc(O)c4c3C2=O)NC(=O)/C(C)=C\C=C/[C@H](C)[C@H](O)[C@@H](C)[C@@H](O)[C@@H](C)[C@H](OC(C)=O)[C@@H]1C`, the Potency result was “inactive”.
As for `O=C1NCCN1CCN1CCC(c2cn(-c3ccc(F)cc3)c3ccc(Cl)cc23)CC1`, the Potency entry was “inactive”.
Consider `CCN(CC)CCOc1ccc(C(O)(Cc2ccc(Cl)cc2)c2ccc(C)cc2)cc1` (centres undefined), for which the Potency result is “inactive”.
Still for that read-out and setting: for `C[n+]1c2cc(N)ccc2cc2ccc(N)cc21` (tested in a mixture with another compound) the value was “inactive”; for `Nc1ccc2cc3ccc(N)cc3nc2c1`, “inactive”.
Regarding `O[C@@H](c1cc(C(F)(F)F)nc2c(C(F)(F)F)cccc12)[C@H]1CCCCN1`, the Potency entry was “inactive”.
Regarding `CCCCOc1ccc(C(=O)CCN2CCCCC2)cc1`, the Potency entry is “inactive”.
The same measure, in the same setting: the entry for `CCN(CC)CCNc1ccc(CO)c2sc3ccccc3c(=O)c12` is “inactive”; for `COc1ccccc1OCCNCC(O)COc1cccc2[nH]c3ccccc3c12` (centres undefined) it is “inactive”; for `COc1cc(C=C2CCC/C(=C\c3ccc(O)c(OC)c3)C2=O)ccc1O` it is “inactive”.
As for `C[C@@]12C(=O)OC(=O)[C@]1(C)C1CCC2O1`, the Potency entry is “inactive”.
The same measure, in the same setting: for `Cc1cc2c(C(C)C)c(O)c(O)c(C=O)c2c(O)c1-c1c(C)cc2c(C(C)C)c(O)c(O)c(C=O)c2c1O` the value was “inactive”.

Tested on in another experiment: not listed separately
As to the kind of experiment: qHTS assay to identify small molecule HDAC inhibitors (AID 1259364). Note: potency is the fitted concentration of half-maximal effect.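 Note: wild-type HCT-116 cells with endogenous class I/II HDAC activity; nearly all actives have a fitted effect of over 45% in size.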 The settings on record: HCT-116 HDAC-Glo I/II luminescence, 2 h; series mostly up to 92.4 µM. A digest of the protocol:
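Screening used wild-type human colon HCT-116 cells incubated overnight, dosed with compounds for 2 hours, and assayed with a homogeneous luminogenic HDAC I/II reagent for 30 minutes at room temperature.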
On to `CO[C@H]1C=CO[C@@]2(C)Oc3c(C)c(O)c4c(O)c(cc(O)c4c3C2=O)NC(=O)/C(C)=C\C=C/[C@H](C)[C@H](O)[C@@H](C)[C@@H](O)[C@@H](C)[C@H](OC(C)=O)[C@@H]1C`, for which the Potency entry was “inactive”.
The same measure, in the same setting: the entry for `CCO[Si](CCCSSSSCCC[Si](OCC)(OCC)OCC)(OCC)OCC` is “inactive”; for `CCCCN(CCCC)CCC(O)c1cc2c(Cl)cc(Cl)cc2c2cc(C(F)(F)F)ccc12` (centres undefined) it is “inactive”.
`O=C1NCCN1CCN1CCC(c2cn(-c3ccc(F)cc3)c3ccc(Cl)cc23)CC1`: the Potency entry is “inactive”.
For the compound `CN(C)c1ccc(N=Nc2ccccc2C(=O)O)cc1`, the Potency was 8.63 µM (active).
Regarding `CCN(CC)CCOc1ccc(C(O)(Cc2ccc(Cl)cc2)c2ccc(C)cc2)cc1` (centres undefined), the Potency result was “inactive”.
The same measure, in the same setting: for `C[n+]1c2cc(N)ccc2cc2ccc(N)cc21` (tested in a mixture with another compound) the value was “inactive”.
Still for that read-out and setting: the entry for `C=CC(=O)OCCOCC(CC)(COCCOC(=O)C=C)COCCOC(=O)C=C` is “inactive”.
For the compound `N#CSCSc1nc2ccccc2s1`, the Potency is 19.3 µM (active).
Same read-out and setting: the figure for `O=C(Nc1ccc(Cl)c(Cl)c1)c1cc(Cl)cc(Cl)c1O` is 1.22 µM (active).
With `Nc1ccc2cc3ccc(N)cc3nc2c1`, the Potency result was “inactive”.
Same read-out and setting: the entry for `CCC(C)c1cc([N+](=O)[O-])cc([N+](=O)[O-])c1OC(=O)OC(C)C` (centres undefined) is “inactive”.
On the same count and under the same terms, for `CC(C)(c1cc(Br)c(OCCO)c(Br)c1)c1cc(Br)c(OCCO)c(Br)c1` the value was “inactive”; for `O[C@@H](c1cc(C(F)(F)F)nc2c(C(F)(F)F)cccc12)[C@H]1CCCCN1`, “inactive”; for `CCC(C)(C)c1cc(O)c(C(C)(C)CC)cc1O`, “inactive”.
Same read-out and setting: for `CN1CCN(C2Cc3ccccc3Sc3ccc(Cl)cc32)CC1` (centres undefined) the value was “inactive”; for `Cc1ccc(-n2[nH]c(C)c(N=Nc3cccc(-c4cccc(C(=O)O)c4)c3O)c2=O)cc1C`, “inactive”.
With `CCCCOc1ccc(C(=O)CCN2CCCCC2)cc1`, the Potency result is “inactive”.
The same measure, in the same setting: for `CC(=O)OC(OC(C)=O)c1ccc([N+](=O)[O-])o1` the value was “inactive”; for `CCC1(c2cnc[nH]2)Cc2ccccc2C1`, “inactive”.
On to `CCN(CC)CCNc1ccc(CO)c2sc3ccccc3c(=O)c12`, for which the Potency result is “inactive”.
Still for that read-out and setting: for `COc1ccccc1OCCNCC(O)COc1cccc2[nH]c3ccccc3c12` (centres undefined) the value was “inactive”; for `CN(C)CCCN1c2ccccc2Sc2ccc(C(F)(F)F)cc21`, “inactive”; for `COC(=O)C1=C(C)NC(C)=C(C(=O)OCCCN2CCC(c3ccccc3)(c3ccccc3)CC2)C1c1cccc([N+](=O)[O-])c1` (centres undefined), “inactive”.
On to `Cc1cccc(C)c1NC(=O)CN1CCN(CCCC(c2ccc(F)cc2)c2ccc(F)cc2)CC1`, for which the Potency entry is “inactive”.
On the same count and under the same terms, for `Nc1cc(Cl)c([N+](=O)[O-])cc1O` the value was “inactive”; for `CCCCCCCCCCOCC(O)CN` (centres undefined), “inactive”.
Same read-out and setting: the entry for `COc1cc(C=C2CCC/C(=C\c3ccc(O)c(OC)c3)C2=O)ccc1O` is “inactive”.
Same read-out and setting: the entry for `C[C@@]12C(=O)OC(=O)[C@]1(C)C1CCC2O1` is “inactive”; for `Cc1cc2c(C(C)C)c(O)c(O)c(C=O)c2c(O)c1-c1c(C)cc2c(C(C)C)c(O)c(O)c(C=O)c2c1O` it is “inactive”; for `CC1CCCCN1CCCOC(=O)c1ccc(OC2CCCCC2)cc1` (centres undefined) it is “inactive”.

Values taken from PubChem BioAssay (Tox21).
